# Several values for one entry are separate records, joined by “and”; a condition that tells them apart may be missing. Equal entries are not always repeated. The panel holds about 79,000 compounds, 15% with a hit somewhere; the sample as a whole holds those more often. More than one record can exist for a structure, and the calls need not agree. Activity calls are given as the source filed them. Cut-off read from the data, not from the text of the source: active = growth inhibition above about 70%; inactive = the rest.
# What was measured:
# [1] = NCI Yeast Anticancer Drug Screen. Data for the rad50 strain (AID 155);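 note: 0% = growth of vehicle-only cultures of the same strain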; conditions: S. cerevisiae rad50 strain growth inhibition, stronger effect = higher value
# How it was run: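 Cells are treated with compound, grown, and their growth is then scored against vehicle-only cultures of the same repair-deficient yeast strain.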
# [2] = NCI Yeast Anticancer Drug Screen. Data for the mec2-1 strain (AID 157); conditions: S. cerevisiae mec2-1 strain, stronger effect = higher value
# How it was run: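 mec2-1 yeast strain, carrying an alteration in DNA damage repair or cell cycle control, was exposed to compounds; growth inhibition was measured relative to vehicle-treated controls.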
# [3] = NCI Yeast Anticancer Drug Screen. Data for the sgs1 mgt1 strain (AID 161);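 note: 0% = growth of cultures given vehicle only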; conditions: S. cerevisiae sgs1 mgt1 strain, stronger effect = higher value
# How it was run: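 This yeast growth screen uses a strain with defined DNA-repair lesions; compound-treated growth is compared with vehicle-treated growth.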
# [4] = NCI Yeast Anticancer Drug Screen. Data for the cln2 rad14 strain (AID 165);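 note: 0% = growth equal to vehicle treated cultures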; conditions: S. cerevisiae cln2 rad14 strain, stronger effect = higher value
# How it was run: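 Yeast carrying cln2 and rad14 alterations (cell cycle control and DNA damage repair) were exposed to compounds. Growth inhibition was measured against vehicle-treated controls.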
# [5] = NCI Yeast Anticancer Drug Screen. Data for the bub3 strain (AID 167); conditions: S. cerevisiae bub3 mutant strain, stronger effect = higher value
# How it was run: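 Part of a panel of yeast mutants defective in DNA damage repair or cell cycle regulation. Each strain is grown with compound, and inhibition is calculated relative to solvent-treated cultures.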
# [6] = NCI Yeast Anticancer Drug Screen. Data for the mlh1 rad18 strain (AID 175); conditions: S. cerevisiae mlh1 rad18 strain growth inhibition, stronger effect = higher value
# How it was run: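 Growth inhibition of the yeast strain was measured after compound exposure and expressed relative to vehicle-treated controls. The strain carries defined defects in DNA damage repair.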
# [7] = at 5.0 µM (retest, dose inferred, filed as 0.5)
# [8] = at 50.0 µM (retest, dose inferred, filed as 5.0)
SMILES,"growth inhibition [1, 7]","growth inhibition [1, 8]",growth inhibition ([1]; at 50.0 µM),"growth inhibition [2, 7]","growth inhibition [2, 8]",growth inhibition ([2]; at 50.0 µM),"growth inhibition [3, 7]","growth inhibition [3, 8]",growth inhibition ([3]; at 50.0 µM),"growth inhibition [4, 7]","growth inhibition [4, 8]",growth inhibition ([4]; at 50.0 µM),"growth inhibition [5, 7]","growth inhibition [5, 8]",growth inhibition ([5]; at 50.0 µM),"growth inhibition [6, 7]","growth inhibition [6, 8]",growth inhibition ([6]; at 50.0 µM)
C#CC(C)(C)OC(=O)Nc1ccccc1,5% (inactive),86% (active),12.6% (inactive) and 89.2% (active),-14% (inactive),62% (inactive),9.3% (inactive) and 43.6% (inactive),-2% (inactive),80% (active),-10.1% (inactive) and 84% (active),0% (inactive),14% (inactive),-53% (inactive) and 2.95% (inactive),-6% (inactive),79% (active),-7.8% (inactive) and 59.4% (inactive),-3% (inactive),80% (active),8.4% (inactive) and 86.7% (active)
CCOCc1ccccc1C(O)(c1ccc(OC)cc1)c1ccc(OC)cc1,5% (inactive) and 1% (inactive),2% (inactive) and 1% (inactive),48.3% (inactive) and 78.8% (active),2% (inactive) and 6% (inactive),9% (inactive) and 11% (inactive),33.4% (inactive) and 72.5% (active),6% (inactive) and -2% (inactive),10% (inactive) and 21% (inactive),60.5% (inactive) and 77.2% (active),3% (inactive) and 5% (inactive),3% (inactive) and 7% (inactive),67% (inactive) and 94.2% (active),3% (inactive) and 14% (inactive),33% (inactive) and 61% (inactive),76.5% (active) and 95.8% (active),3% (inactive) and 5% (inactive),-26% (inactive) and 41% (inactive),74% (active) and 82.8% (active)
CCCCCCCCCCCCOC(=O)C(C)OC(C)=O (stereo unspecified),1% (inactive) and 2% (inactive),99% (active) and 97% (active),98.8% (active) and 98.9% (active),-1% (inactive) and 1% (inactive),99% (active) and 98% (active),98.5% (active) and 98.8% (active),2% (inactive) and 5% (inactive),99% (active),99.2% (active) and 7.6% (inactive),-1% (inactive) and 5% (inactive),97% (active) and 92% (active),98.8% (active) and 96.5% (active),1% (inactive),99% (active) and 96% (active),98% (active) and 99.1% (active),-10% (inactive) and 2% (inactive),99% (active),98.7% (active) and 99% (active)
O=C1C=CC(=O)C(c2ccc3ccccc3c2)=C1,90% (active),98% (active),99% (active),96% (active),99% (active),99.1% (active),85% (active),99% (active),99.2% (active),73% (active),98% (active),98.8% (active),91% (active),97% (active),99% (active),97% (active),99% (active),99% (active)
CCc1[nH]c(=O)nc(N)c1-c1ccc(N2CCCCC2)c([N+](=O)[O-])c1,-11% (inactive),-25% (inactive),89.8% (active),-23% (inactive),1% (inactive),86.8% (active),0% (inactive),-6% (inactive),90.8% (active),-31% (inactive),-25% (inactive),70.8% (active),-25% (inactive),-32% (inactive),71.4% (active),-22% (inactive),-12% (inactive),90.8% (active)
O=[N+]([O-])c1ccc(N/N=C(/C=N/Nc2ccc([N+](=O)[O-])cc2)C(O)C(O)C(O)CO)cc1 (stereo unspecified),44% (inactive) and 67% (inactive),97% (active) and 96% (active),97.7% (active) and 97.2% (active),48% (inactive) and 55% (inactive),99% (active) and 98% (active),97.8% (active) and 97.7% (active),44% (inactive) and 79% (active),98% (active),97.7% (active) and 97% (active),10% (inactive) and 27% (inactive),94% (active) and 96% (active),98% (active) and 97.8% (active),73% (active) and 90% (active),98% (active),98.2% (active) and 98.9% (active),70% (active) and 77% (active),98% (active),98.2% (active) and 97.6% (active)
COC(=O)C1OC(OC(C)=O)C(OC(C)=O)C(OC(C)=O)C1OC(C)=O (stereo unspecified),-4% (inactive),5% (inactive),7.25% (inactive) and 3.25% (inactive),-6% (inactive),8% (inactive),14.4% (inactive) and 8.2% (inactive),-5% (inactive),9% (inactive),7.05% (inactive) and 10.9% (inactive),1% (inactive),-2% (inactive),-12.2% (inactive) and 60.5% (inactive),-4% (inactive),11% (inactive),-7.15% (inactive) and 24.6% (inactive),-7% (inactive),14% (inactive),16% (inactive) and 9.3% (inactive)

# — PubChem BioAssay (NCI)
